# According to ChEMBL document CHEMBL3433997, “St. Jude Leishmania screening dataset” (2016):
# Molecular target: Solute carrier family 2, facilitated glucose transporter member 1 (Homo sapiens) (UniProt P11166)
# Assay: ST_JUDE_LEISH: Cytotoxicity at 2uM final concentration against transgenic Leishmania Mexicana promastigotes LmGLUT1 that are glucose transport deficient and complemented with the human glucose transporter GLUT1. Activity is measured by DNA content using SYBR green in vitro
# Format: functional
# Sequence of Solute carrier family 2, facilitated glucose transporter member 1 (Homo sapiens) (P11166 whole entry): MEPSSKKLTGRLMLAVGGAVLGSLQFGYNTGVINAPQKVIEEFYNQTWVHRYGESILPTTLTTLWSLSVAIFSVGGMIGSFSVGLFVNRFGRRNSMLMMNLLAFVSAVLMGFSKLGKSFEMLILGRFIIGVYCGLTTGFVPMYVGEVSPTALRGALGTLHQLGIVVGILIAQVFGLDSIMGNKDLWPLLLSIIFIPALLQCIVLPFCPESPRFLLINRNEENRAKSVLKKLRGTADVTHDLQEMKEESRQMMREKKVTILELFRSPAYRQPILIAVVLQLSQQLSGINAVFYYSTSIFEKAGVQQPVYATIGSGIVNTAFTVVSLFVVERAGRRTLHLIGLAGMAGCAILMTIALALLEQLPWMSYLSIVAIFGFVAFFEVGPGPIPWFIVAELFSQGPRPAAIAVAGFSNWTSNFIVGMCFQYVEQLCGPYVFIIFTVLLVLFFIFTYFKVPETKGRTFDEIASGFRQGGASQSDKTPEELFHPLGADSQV
row,Compound,inhibition
1,COc1cc(Cc2cnc(N)nc2N)ccc1OCc1ccc(F)c(F)c1,3.03%
2,CC1=C(C(=O)OC(C)C)C(c2ccccc2Cl)C2=C(CC(c3ccccc3)CC2=O)N1 (stereo not given),7.11%
3,CCOc1cc2ncnc(Nc3cc(Cl)c(Cl)c(Cl)c3)c2cc1OCC,0.38%
4,NC(=O)c1ccccc1Nc1nc(Nc2cc[nH]n2)ncc1Cl,6.52%
5,CCNc1cc(C(=O)N[C@@H](Cc2ccccc2)[C@H](O)CNC2(CC)CCCCC2)cc(N2CCCCS2(=O)=O)c1,-0.15%
6,Cc1ccc(NC(=O)c2ccc(CN3CCCN(Cc4cccc(Cl)c4)CC3)cc2)cc1C,3.09%
7,NC(=O)c1cc2nc(NC3CCC3)nc(Nc3cccc4[nH]ncc34)c2[nH]1,-0.69%
8,N#C/N=C(\NCCCCCCCCN/C(=N\C#N)NCCSCc1csc(N=C(N)N)n1)NCCCSc1csc(N=C(N)N)n1,-0.03%
9,Cc1ccc(C2(CN3CCC(NC(=O)c4n[nH]cc4Cl)CC3)CCCCC2)cc1,-1.34%
10,FC(F)(F)c1ccc2nccc(NCc3ccccc3)c2c1,6.8%
11,COC(=O)c1ccc(CCC(C)NCC(O)c2cccc(C(F)(F)F)c2)cc1 (stereo not given),0.8%
12,Cc1ccc(Cn2nc(Cl)c(N3CCCNCC3)cc2=O)cc1NC(=O)Nc1ccc(-c2ccccc2)cc1,-1.89%
13,O=C(NCCCCN1CCC(c2ccc3c(c2OCCO)CCCC3)CC1)c1ccc2oc(-c3ccc(C(F)(F)F)cc3)cc2c1,1.2%
14,Cc1cnc(-c2ccc(NC(=O)c3coc4ccc(N5CC(C)N(C)C(C)C5)cc34)cc2)o1 (stereo not given),-0.6%
15,CC(=O)N(C)C1CCN(Cc2cccc(-c3ccc(-c4nc5cc(C(F)(F)F)ccc5[nH]4)cc3)c2)C1 (stereo not given),2.39%
16,CN(C)C(=O)c1ccc(CN(Cc2ccc3c(c2)OCCO3)Cc2ccc3c(c2)OCO3)cc1,3.62%
17,O=C(Nc1cccc(CN2CCN(C(=O)c3ccccc3)CC2)c1)c1cccs1,4.55%
18,CCc1ccc(CN2CCC(CNC(=O)c3cc(-c4ccccc4Cl)cs3)C2)cc1 (stereo not given),7.86%
19,N#Cc1ccc(-c2ccc(C(=O)NC3CCN(CCN4CCC(c5cn(CCO)c6ccccc56)CC4)CC3)cc2)cc1,1.3%
20,CC(C)Cc1cn(-c2nc(-c3nc4ccccc4[nH]3)cs2)c2ccncc12,4.69%

row,Compound,inhibition
1,O=C(NCc1cccs1)[C@H](Cc1ccccc1)Nc1ccnc(NCCc2ccccc2)n1,-0.12%
2,Cc1cccc2nc(-c3ccc(-c4cccc(CNCc5cccc(N)c5)c4)cc3)[nH]c12,2.44%
3,CC(C)(C)c1cc(C(=O)N2CCN(c3ccc(C(F)(F)F)cn3)CC2)n(Cc2ccc(F)cc2)n1,-1.9%
4,O=C(Cc1ccc(NC(=O)c2ccc(O)c(-c3ccc(Cl)c(Cl)c3)c2)cc1)NCCc1ccc(Cl)c(Cl)c1,2.01%
5,COc1cc(Cc2cnc(N)nc2N)cc(OCCCCCC(N)=O)c1OC,-0.36%
6,CC1(C)[C@H]2CC[C@@H](CNc3nc(NCCc4c[nH]cn4)nc(Nc4ccc5c(c4)OCO5)n3)[C@@H]1C2,2.49%
7,Cc1ccccc1C1CCN(C2CCC(NC(=O)/C=C/c3cccc(Cl)c3Cl)CC2)CC1 (stereo not given),4.12%
8,CCOC(=O)C1=C(C)N=c2sc(=Cc3cc(Cl)ccc3O)c(=O)n2C1c1ccc(OC)cc1 (stereo not given),-0.92%
9,Cc1nc(Nc2ccncc2)cc(-c2ccncc2)n1,0.59%
10,Cc1ccc2[nH]c(/C=C/c3cccc4cc[nH]c34)nc2c1,4.9%
11,COc1ccc2nccc([C@@H](O)CN3CCC(NC(=O)c4ccc(OC)c(N)c4)CC3)c2c1,14.9%
12,Cc1cccc2nc(-c3ccc(-c4cccc(NC(=O)NCc5ccc(F)cc5)c4)cc3)[nH]c12,3.38%
13,CCN(CC)CCN(Cc1ccc(-c2ccc(C(F)(F)F)cc2)cc1)C(=O)Cn1c(/C=C/c2ccco2)nc(=O)c2ccccc21,-0.7%
14,CN(C)Cc1cccc(-c2ccc(Nc3nccc(NCC(O)c4ccccc4)n3)cc2)c1 (stereo not given),2.6%
15,Cc1c(N=O)cc(C(C)(C)C)c(O)c1C(=O)Nc1ccc([N+](=O)[O-])cc1Cl,2.33%
16,CC(C)C1C(O)=C(c2ccc3ccccc3c2)C(=O)N1Cc1cccc(F)c1 (stereo not given),6.97%
17,Cc1cccc(C)c1/N=C1\NC(=S)N(c2cccc(Cl)c2)C12CCC(C(C)(C)C)CC2 (stereo not given),-2.68%
18,c1ccc(-c2cccc(-c3ccccn3)n2)nc1,3.92%
19,COc1ccc(-c2cccc(NC(=O)c3cccc(C#N)c3)c2)cc1CN1CCN(C)CC1,4.2%
20,CCNC(=O)N1CCc2ccc(Oc3nc(NCc4ccccc4OC)ncc3C)cc2CC1,5.14%

# Molecular target: Hexose transporter 1 (Plasmodium falciparum) (UniProt O97467)
# Assay: ST_JUDE_LEISH: Cytotoxicity at 2uM final concentration against transgenic Leishmania Mexicana promastigotes LmPfHT that are glucose transport deficient and complemented with the Plasmodium falciparum hexose transporter. Activity is measured by DNA content using SYBR green in vitro
# Format: functional
row,Compound,inhibition
1,COc1cc(Cc2cnc(N)nc2N)ccc1OCc1ccc(F)c(F)c1,5.38%
2,CC1=C(C(=O)OC(C)C)C(c2ccccc2Cl)C2=C(CC(c3ccccc3)CC2=O)N1 (stereo not given),6.69%
3,CCOc1cc2ncnc(Nc3cc(Cl)c(Cl)c(Cl)c3)c2cc1OCC,1.95%
4,NC(=O)c1ccccc1Nc1nc(Nc2cc[nH]n2)ncc1Cl,4.28%
5,CCNc1cc(C(=O)N[C@@H](Cc2ccccc2)[C@H](O)CNC2(CC)CCCCC2)cc(N2CCCCS2(=O)=O)c1,0.61%
6,Cc1ccc(NC(=O)c2ccc(CN3CCCN(Cc4cccc(Cl)c4)CC3)cc2)cc1C,3.31%
7,NC(=O)c1cc2nc(NC3CCC3)nc(Nc3cccc4[nH]ncc34)c2[nH]1,-0.16%
8,N#C/N=C(\NCCCCCCCCN/C(=N\C#N)NCCSCc1csc(N=C(N)N)n1)NCCCSc1csc(N=C(N)N)n1,0.11%
9,Cc1ccc(C2(CN3CCC(NC(=O)c4n[nH]cc4Cl)CC3)CCCCC2)cc1,0.31%
10,FC(F)(F)c1ccc2nccc(NCc3ccccc3)c2c1,5.96%
11,COC(=O)c1ccc(CCC(C)NCC(O)c2cccc(C(F)(F)F)c2)cc1 (stereo not given),0.12%
12,Cc1ccc(Cn2nc(Cl)c(N3CCCNCC3)cc2=O)cc1NC(=O)Nc1ccc(-c2ccccc2)cc1,1.72%
13,O=C(NCCCCN1CCC(c2ccc3c(c2OCCO)CCCC3)CC1)c1ccc2oc(-c3ccc(C(F)(F)F)cc3)cc2c1,2.49%
14,Cc1cnc(-c2ccc(NC(=O)c3coc4ccc(N5CC(C)N(C)C(C)C5)cc34)cc2)o1 (stereo not given),1.55%
15,CC(=O)N(C)C1CCN(Cc2cccc(-c3ccc(-c4nc5cc(C(F)(F)F)ccc5[nH]4)cc3)c2)C1 (stereo not given),-4.29%
16,CN(C)C(=O)c1ccc(CN(Cc2ccc3c(c2)OCCO3)Cc2ccc3c(c2)OCO3)cc1,3.62%
17,O=C(Nc1cccc(CN2CCN(C(=O)c3ccccc3)CC2)c1)c1cccs1,2.87%
18,CCc1ccc(CN2CCC(CNC(=O)c3cc(-c4ccccc4Cl)cs3)C2)cc1 (stereo not given),8.8%
19,N#Cc1ccc(-c2ccc(C(=O)NC3CCN(CCN4CCC(c5cn(CCO)c6ccccc56)CC4)CC3)cc2)cc1,1.27%
20,CC(C)Cc1cn(-c2nc(-c3nc4ccccc4[nH]3)cs2)c2ccncc12,6.3%

row,Compound,inhibition
1,O=C(NCc1cccs1)[C@H](Cc1ccccc1)Nc1ccnc(NCCc2ccccc2)n1,-1.06%
2,Cc1cccc2nc(-c3ccc(-c4cccc(CNCc5cccc(N)c5)c4)cc3)[nH]c12,2.16%
3,CC(C)(C)c1cc(C(=O)N2CCN(c3ccc(C(F)(F)F)cn3)CC2)n(Cc2ccc(F)cc2)n1,-3.19%
4,O=C(Cc1ccc(NC(=O)c2ccc(O)c(-c3ccc(Cl)c(Cl)c3)c2)cc1)NCCc1ccc(Cl)c(Cl)c1,2.38%
5,COc1cc(Cc2cnc(N)nc2N)cc(OCCCCCC(N)=O)c1OC,-2.79%
6,CC1(C)[C@H]2CC[C@@H](CNc3nc(NCCc4c[nH]cn4)nc(Nc4ccc5c(c4)OCO5)n3)[C@@H]1C2,0.99%
7,Cc1ccccc1C1CCN(C2CCC(NC(=O)/C=C/c3cccc(Cl)c3Cl)CC2)CC1 (stereo not given),1.26%
8,CCOC(=O)C1=C(C)N=c2sc(=Cc3cc(Cl)ccc3O)c(=O)n2C1c1ccc(OC)cc1 (stereo not given),0%
9,Cc1nc(Nc2ccncc2)cc(-c2ccncc2)n1,4.18%
10,Cc1ccc2[nH]c(/C=C/c3cccc4cc[nH]c34)nc2c1,4.05%
11,COc1ccc2nccc([C@@H](O)CN3CCC(NC(=O)c4ccc(OC)c(N)c4)CC3)c2c1,16.7%
12,Cc1cccc2nc(-c3ccc(-c4cccc(NC(=O)NCc5ccc(F)cc5)c4)cc3)[nH]c12,4.77%
13,CCN(CC)CCN(Cc1ccc(-c2ccc(C(F)(F)F)cc2)cc1)C(=O)Cn1c(/C=C/c2ccco2)nc(=O)c2ccccc21,-0.97%
14,CN(C)Cc1cccc(-c2ccc(Nc3nccc(NCC(O)c4ccccc4)n3)cc2)c1 (stereo not given),3.43%
15,Cc1c(N=O)cc(C(C)(C)C)c(O)c1C(=O)Nc1ccc([N+](=O)[O-])cc1Cl,5.18%
16,CC(C)C1C(O)=C(c2ccc3ccccc3c2)C(=O)N1Cc1cccc(F)c1 (stereo not given),7.53%
17,Cc1cccc(C)c1/N=C1\NC(=S)N(c2cccc(Cl)c2)C12CCC(C(C)(C)C)CC2 (stereo not given),-1.2%
18,c1ccc(-c2cccc(-c3ccccn3)n2)nc1,2.46%
19,COc1ccc(-c2cccc(NC(=O)c3cccc(C#N)c3)c2)cc1CN1CCN(C)CC1,2.19%
20,CCNC(=O)N1CCc2ccc(Oc3nc(NCc4ccccc4OC)ncc3C)cc2CC1,6.01%
